Measured values taken from PubChem BioAssay (Tox21).
Values without a mark were called inactive. Inconclusive results are not listed. A call without a number means that no potency is given here. The source made the active and inactive calls. Unless noted, calls follow the shape of the full dose curve.

Columns and labels:
[1] = Nuclear factor erythroid 2-related factor 2/antioxidant responsive element (Nrf2/ARE) small molecule agonists: qHTS cell viability counter screen in human keratinocytes (AID 1919968; active = well fitted curve in the direction sought with a large enough effect in the repeat runs; an effect the other way counts as inactive or inconclusive; also: nearly all actives have a fitted effect of over 55% in size; also: potency is read from the fitted curve at half-maximal effect)
In short: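 KeratinoSens cells (HaCaT keratinocytes stably carrying an ARE-luciferase reporter) were seeded at 1,500 cells/well and rested 5 h at 37 C/5% CO2. They were then exposed to compounds in DMSO for 23 h. Viability was read by CellTiter-Fluor fluorescence after 1 h.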

[2] = Nuclear factor erythroid 2-related factor 2/antioxidant responsive element (Nrf2/ARE) small molecule agonists: luciferase reporter gene qHTS assay in human keratinocytes (AID 1919969); also: nearly all actives have a fitted effect of over 35% in size; also: potency is read from the fitted curve at half-maximal effect
[3] = biological target: Gonadotropin-releasing hormone receptor (Homo sapiens) (UniProt P30968); test: Human gonadotropin-releasing hormone receptor (GnRHR) small molecule agonists, calcium flux assay in GnRHR-HEK293 cells (AID 1920063); also: nearly all actives have a fitted effect of over 35% in size
In short: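 HEK293 cells stably expressing human GnRHR were plated 18 h at 37 °C, loaded with calcium dye 1 h at 37 °C, then given compound in agonist mode; fluorescence (Ex/Em 480/540) read kinetically for 3 min at 1 s intervals.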

[4] = biological target: KiSS-1 receptor (Homo sapiens) (UniProt Q969F8); test: Human kisspeptin (KISS1R) small molecule agonists, calcium flux assay in KISS1R-HEK293 cells (AID 1920064; active = well fitted curve in the direction sought with a large enough effect in the repeat runs; an effect the other way counts as inactive or inconclusive)
In short: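 HEK293 cells stably expressing human KISS1R were plated 18 h at 37 °C, loaded with calcium dye for 1 h at 37 °C, then given compound by pin tool. Fluorescence (Ex/Em 480/540) was read kinetically for 3 min.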

[5] = p53 small molecule agonists, cell-based qHTS assay with human liver microsomes (AID 1963577)
In short: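 Cells carrying a p53-responsive bla reporter were rested 5 h (37 C, 5% CO2) before compound transfer. Human liver microsomes plus NADPH, 0.5 mg/mL final apiece, supplied metabolism during the 16 h 37 C exposure.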

[6] = p53 small molecule agonists, cell-based qHTS assay with rat liver microsomes (AID 1963578)
In short: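 Fluorescence from a beta-lactamase reporter under a p53 response element was measured after cells had been incubated 16 h at 37 C with test compound and rat liver microsomes plus NADPH (0.5 mg/mL final each).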

[7] = p53 small molecule agonists, cell-based qHTS assay with human liver microsomes: qHTS cell viability counter screen (AID 1963579); also: nearly all actives have a fitted effect of over 45% in size
In short: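 Seed p53RE-bla cells at 4,000 per well; incubate 5 h at 37 C; add compound, human liver microsomes and NADPH; incubate 16 h at 37 C; add CellTiter-Glo; after 30 min at room temperature, read luminescence.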

[8] = p53 small molecule agonists, cell-based qHTS assay with rat liver microsomes: qHTS cell viability counter screen (AID 1963580); also: nearly all actives have a fitted effect of over 45% in size
In short: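 Intracellular ATP, by CellTiter-Glo luminescence, defines viability. HCT-116 p53RE-bla cells, 4,000 per well, were compound-treated in the presence of rat liver microsomes and NADPH for 16 h at 37 C.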

[9] = biological target: 5-hydroxytryptamine receptor 2A (Homo sapiens) (UniProt P28223); test: 5-hydroxytryptamine receptor 2A (HTR2A) small molecule antagonists, cell-based qHTS assay (AID 1963586); also: nearly all actives have a fitted effect of over 45% in size
In short: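 Antagonist-mode intracellular calcium assay: DOI (4 nM) added after 5 min compound pre-incubation at room temperature to dye-loaded HTR2A-CHO cells. Fluorescence followed for 3 min, sampled every second.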

[10] = biological target: 5-hydroxytryptamine receptor 2A (Homo sapiens) (UniProt P28223); test: 5-hydroxytryptamine receptor 2A (HTR2A) small molecule agonists, cell-based qHTS assay (AID 1963587); also: nearly all actives have a fitted effect of over 30% in size
In short: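 Kinetic calcium-flux fluorescence (2 min, 1 sec intervals) after compound addition in agonist mode. HTR2A-CHO cells were cultured 18 h, then dye-loaded 1 h at 37 C.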

[11] = biological target: Muscarinic acetylcholine receptor M1 (Homo sapiens) (UniProt P11229); test: Cholinergic receptor muscarinic 1 (CHRM1) small molecule antagonists, cell-based qHTS assay (AID 1963588); also: nearly all actives have a fitted effect of over 40% in size
In short: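 CHRM1-CHO calcium-flux assay, antagonist mode. Cells were seeded 18 h, dye-loaded 1 h at 37 C and given compound for 5 min at RT, then acetylcholine was added at 50nM. FDSS fluorescence was read 3 min; 15 concentrations, three runs.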

[12] = biological target: Muscarinic acetylcholine receptor M1 (Homo sapiens) (UniProt P11229); test: Cholinergic receptor muscarinic 1 (CHRM1) small molecule agonists, cell-based qHTS assay (AID 1963589); also: nearly all actives have a fitted effect of over 35% in size
In short: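 CHO cells stably expressing human CHRM1, seeded 18 h at 37 C/5% CO2, dye-loaded 1 h at 37 C, then given compound in agonist mode; intracellular calcium fluorescence read kinetically at 1 s intervals. Fifteen concentrations, three independent runs.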

[13] = p53 small molecule agonists, cell-based qHTS assay (AID 1963582; active = well fitted activation curve with a large enough effect in the signal ratio in the repeat runs, not every such curve was filed as active; the % refers to the signal ratio)
In short: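 p53RE-bla beta-lactamase reporter cells rested 5 h at 37 C/5% CO2, then received compounds in DMSO by pin transfer and were incubated 16 h at 37 C. LiveBLAzer B/G FRET substrate was loaded for 2 h at room temperature before fluorescence reading.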

[14] = cAMP Responsive Elements (CRE) small molecule agonists, cell-based qHTS assay (AID 1963590)
In short: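 CRE-bla HEK 293T cells in DMEM with 10% dialyzed FBS, NEAA, pyruvate and 25 mM HEPES were plated 18 h at 37 C/5% CO2, then exposed to compounds in DMSO for 3 h before LiveBLAzer B/G FRET substrate addition.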

[15] = cAMP Responsive Elements (CRE) small molecule antagonists, cell-based qHTS assay (AID 1963591; active = well fitted inhibition curve with a large enough effect in the signal ratio in the repeat runs, not every such curve was filed as active; the % refers to the signal ratio)
In short: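 CRE-bla HEK293T cells were plated 18 h at 37 °C/5% CO2, pinned with compound in DMSO, then stimulated with NKH477 at 0.25 uM final for 3 h. LiveBLAzer B/G FRET substrate was added and plates incubated 2 h at room temperature.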

[16] = biological target: Beta-2 adrenergic receptor (Homo sapiens) (UniProt P07550); test: Adrenergic beta2 receptor (ADRB2) small molecule antagonists, cell-based qHTS assay (AID 1963592); also: series mostly up to about 92 µM; nearly all actives have a fitted effect of over 50% in size
In short: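 Cells (CHO, stable ADRB2 overexpression) incubated 18-20hr at 37C; compounds added from DMSO; agonist mix (1nM isoproterenol, 100uM IBMX, 25uM Ro-20-1724) added; 0.5hr RT; d2-cAMP and anti-cAMP-cryptate added; 1hr RT; 665/615 nm read.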

[17] = biological target: D(2) dopamine receptor (Homo sapiens) (UniProt P14416); test: Dopamine D2 receptor (DRD2) small molecule agonists, cell-based qHTS assay (AID 1963594); also: nearly all actives have a fitted effect of over 35% in size
In short: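 cAMP accumulation in DRD2-HEK293 cells measured by HTRF after 1 h detection; compounds added 10 min before NKH477 (200nM […]) forskolin-analogue stimulation, 30 min at room temperature, with Ro20-1724 present at 0.1 mM final.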

[18] = biological target: D(2) dopamine receptor (Homo sapiens) (UniProt P14416); test: Dopamine D2 receptor (DRD2) small molecule antagonists, cell-based qHTS assay (AID 1963595; active = well fitted inhibition curve with a large enough effect in the signal ratio in the repeat runs, with a control signal flat; the % refers to the signal ratio)
In short: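 Antagonist mode in DRD2-HEK293 cells: after compound addition with 0.1 mM Ro20-1724, cells received quinpirole (12 nM) and NKH477 (200 nM) for 30 min at room temperature; HTRF cAMP read after 1 h detection.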

[19] = biological target: Beta-2 adrenergic receptor (Homo sapiens) (UniProt P07550); test: Adrenergic beta2 receptor (ADRB2) small molecule agonists, cell-based qHTS assay (AID 1963593);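 also: CHO cells stably overexpressing human ADRB2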
In short: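 CHO cells stably over-expressing ADRB2 were plated overnight at 37C, then dosed with compounds plus a stimulation mix containing 100uM IBMX and 25uM Ro-20-1724 for 0.5hr at room temperature. cAMP was measured by HTRF competition, 1hr.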

[20] = p53 small molecule agonists, cell-based qHTS assay: qHTS cell viability counter screen (AID 1963581); also: nearly all actives have a fitted effect of over 45% in size
In short: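 p53RE-bla HCT-116 cells were exposed to compounds for 16 h at 37 C; after the beta-lactamase FRET read in the same wells, CellTiter-Glo was added and luminescence (intracellular ATP) read after 30 min at room temperature.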

Sequence of Beta-2 adrenergic receptor (Homo sapiens) (P07550 whole entry, looked up): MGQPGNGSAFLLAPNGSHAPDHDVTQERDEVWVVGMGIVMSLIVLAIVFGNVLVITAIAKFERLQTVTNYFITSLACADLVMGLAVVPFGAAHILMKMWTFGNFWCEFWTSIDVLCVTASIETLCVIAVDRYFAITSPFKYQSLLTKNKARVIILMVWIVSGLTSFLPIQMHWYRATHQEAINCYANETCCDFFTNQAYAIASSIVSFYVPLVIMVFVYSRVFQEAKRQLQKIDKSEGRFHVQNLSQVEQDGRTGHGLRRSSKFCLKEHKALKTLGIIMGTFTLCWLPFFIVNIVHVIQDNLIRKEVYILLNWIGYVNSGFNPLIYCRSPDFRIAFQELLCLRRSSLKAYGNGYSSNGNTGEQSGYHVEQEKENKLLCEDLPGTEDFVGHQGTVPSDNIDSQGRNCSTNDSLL
Sequence of 5-hydroxytryptamine receptor 2A (Homo sapiens) (P28223 whole entry, looked up): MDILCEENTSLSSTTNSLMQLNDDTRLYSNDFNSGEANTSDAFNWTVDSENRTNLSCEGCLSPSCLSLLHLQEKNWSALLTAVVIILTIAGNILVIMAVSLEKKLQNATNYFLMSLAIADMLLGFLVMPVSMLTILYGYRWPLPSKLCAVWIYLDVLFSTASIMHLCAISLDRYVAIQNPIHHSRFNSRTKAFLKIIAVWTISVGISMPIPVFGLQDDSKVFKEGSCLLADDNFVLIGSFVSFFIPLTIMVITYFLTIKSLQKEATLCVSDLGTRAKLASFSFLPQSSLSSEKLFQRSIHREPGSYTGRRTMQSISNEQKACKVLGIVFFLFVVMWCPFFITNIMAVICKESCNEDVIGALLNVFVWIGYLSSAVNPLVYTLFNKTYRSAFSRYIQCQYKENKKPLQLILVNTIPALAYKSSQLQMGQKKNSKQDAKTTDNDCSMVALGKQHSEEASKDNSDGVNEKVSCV
Sequence of Gonadotropin-releasing hormone receptor (Homo sapiens) (P30968 whole entry, looked up): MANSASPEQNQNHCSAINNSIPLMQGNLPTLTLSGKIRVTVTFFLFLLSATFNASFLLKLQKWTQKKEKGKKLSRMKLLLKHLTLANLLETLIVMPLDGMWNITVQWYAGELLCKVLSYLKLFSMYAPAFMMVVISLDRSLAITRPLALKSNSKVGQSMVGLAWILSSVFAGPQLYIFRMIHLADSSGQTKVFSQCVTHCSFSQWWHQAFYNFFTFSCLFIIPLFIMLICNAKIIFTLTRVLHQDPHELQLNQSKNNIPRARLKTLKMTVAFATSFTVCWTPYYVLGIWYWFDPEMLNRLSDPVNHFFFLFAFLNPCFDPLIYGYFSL
Sequence of KiSS-1 receptor (Homo sapiens) (Q969F8 whole entry, looked up): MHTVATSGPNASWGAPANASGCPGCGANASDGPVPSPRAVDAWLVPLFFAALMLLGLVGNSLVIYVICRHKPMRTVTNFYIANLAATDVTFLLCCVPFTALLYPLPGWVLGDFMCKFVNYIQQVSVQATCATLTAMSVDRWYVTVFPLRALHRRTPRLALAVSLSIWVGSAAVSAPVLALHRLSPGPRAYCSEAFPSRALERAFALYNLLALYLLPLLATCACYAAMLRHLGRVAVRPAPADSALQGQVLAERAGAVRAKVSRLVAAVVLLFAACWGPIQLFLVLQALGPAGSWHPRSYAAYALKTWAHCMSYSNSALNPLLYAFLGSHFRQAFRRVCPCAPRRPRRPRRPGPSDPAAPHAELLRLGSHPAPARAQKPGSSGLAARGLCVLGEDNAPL
Sequence of Muscarinic acetylcholine receptor M1 (Homo sapiens) (P11229 whole entry, looked up): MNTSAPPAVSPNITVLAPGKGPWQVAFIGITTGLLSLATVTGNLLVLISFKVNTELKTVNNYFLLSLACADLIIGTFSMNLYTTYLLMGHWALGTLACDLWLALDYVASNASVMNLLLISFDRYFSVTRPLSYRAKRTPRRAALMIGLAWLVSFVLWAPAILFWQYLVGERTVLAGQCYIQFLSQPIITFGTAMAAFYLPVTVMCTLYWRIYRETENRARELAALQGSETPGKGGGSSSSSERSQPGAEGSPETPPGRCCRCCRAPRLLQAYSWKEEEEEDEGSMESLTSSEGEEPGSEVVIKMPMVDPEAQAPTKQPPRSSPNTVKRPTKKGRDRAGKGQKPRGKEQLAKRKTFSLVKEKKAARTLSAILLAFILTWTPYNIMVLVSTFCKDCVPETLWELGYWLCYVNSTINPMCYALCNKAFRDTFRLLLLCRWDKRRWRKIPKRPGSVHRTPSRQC
Sequence of D(2) dopamine receptor (Homo sapiens) (P14416 whole entry, looked up): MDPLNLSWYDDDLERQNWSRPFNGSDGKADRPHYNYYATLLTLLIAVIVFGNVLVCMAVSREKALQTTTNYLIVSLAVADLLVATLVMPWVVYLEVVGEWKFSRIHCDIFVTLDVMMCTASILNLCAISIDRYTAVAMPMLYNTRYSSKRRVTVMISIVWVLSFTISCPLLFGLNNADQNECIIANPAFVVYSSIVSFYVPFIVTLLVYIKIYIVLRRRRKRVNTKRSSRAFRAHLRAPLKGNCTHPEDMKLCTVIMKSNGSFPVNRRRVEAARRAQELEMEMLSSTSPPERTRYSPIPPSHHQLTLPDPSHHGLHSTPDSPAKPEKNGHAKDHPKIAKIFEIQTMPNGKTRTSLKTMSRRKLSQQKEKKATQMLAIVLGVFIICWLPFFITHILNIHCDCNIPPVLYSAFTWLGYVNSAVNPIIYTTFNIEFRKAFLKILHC

Structure (SMILES) | Potency [1] | Potency [2] | Potency [3] | outcome [4] | Potency [5] | Potency [6] | Potency [7] | Potency [8] | Potency [9] | Potency [10] | Potency [11] | Potency [12] | Potency [13] | Potency [14] | Potency [15] | Potency [16] | Potency [17] | Potency [18] | Potency [19] | Potency [20]
CCN(CC)C(=O)/C(C#N)=C/c1cc(O)c(O)c([N+](=O)[O-])c1 | inactive | inactive | inactive | inactive | inactive | inactive | inactive | inactive | inactive | inactive | inactive | inactive | – | – | – | – | – | – | – | –
O=C(O)c1ccc(Cl)cc1Cl | inactive | inactive | inactive | inactive | inactive | inactive | inactive | inactive | inactive | – | inactive | inactive | inactive | inactive | inactive | inactive | inactive | inactive | – | –
CCCSS/C(CCO)=C(\C)N(C=O)Cc1cnc(C)nc1N | inactive | 29.8 µM (active) | inactive | inactive | inactive | inactive | inactive | – | inactive | inactive | inactive | inactive | – | inactive | inactive | inactive | – | inactive | inactive | –
CC(=O)OC1CCC(C(C)(C)C)CC1 (centres undefined) | inactive | inactive | inactive | inactive | inactive | inactive | inactive | inactive | inactive | inactive | inactive | inactive | inactive | inactive | inactive | inactive | inactive | inactive | inactive | –
C=C(C)c1ccccc1 | inactive | inactive | inactive | inactive | inactive | inactive | inactive | inactive | inactive | inactive | inactive | inactive | inactive | inactive | inactive | – | inactive | inactive | – | –
CCCc1nc2c(C)cc(-c3nc4ccccc4n3C)cc2n1Cc1ccc(-c2ccccc2C(=O)O)cc1 | inactive | inactive | inactive | inactive | inactive | inactive | inactive | inactive | – | inactive | inactive | inactive | – | – | – | inactive | inactive | inactive | – | inactive
COC(=O)c1ccc(I)cc1S(=O)(=O)NC(=O)Nc1nc(C)nc(OC)n1 | inactive | inactive | inactive | inactive | inactive | inactive | – | inactive | – | inactive | inactive | – | inactive | – | – | inactive | inactive | – | – | inactive
CCC(C)c1cc([N+](=O)[O-])cc([N+](=O)[O-])c1OC(=O)OC(C)C (centres undefined) | 38.6 µM (active) | 9.69 µM (active) | inactive | inactive | inactive | inactive | – | inactive | – | inactive | inactive | inactive | – | – | – | – | inactive | inactive | – | inactive
CCO | inactive | inactive | inactive | inactive | inactive | inactive | inactive | – | – | – | – | – | inactive | inactive | inactive | inactive | inactive | inactive | – | inactive
CCCCCOc1ccc(C2SC(=O)NC2=O)cc1OCC (centres undefined) | inactive | inactive | inactive | inactive | inactive | inactive | inactive | inactive | inactive | inactive | – | inactive | – | – | – | inactive | – | inactive | inactive | inactive
CC(C(=O)O)c1ccc(/C=C2\CCCCC2=O)cc1 (centres undefined) | inactive | 23.7 µM (active) | inactive | – | inactive | inactive | inactive | inactive | inactive | inactive | inactive | inactive | inactive | – | – | inactive | – | inactive | – | inactive
CCCCCCCCCC[N+](C)(C)[O-] | inactive | inactive | inactive | inactive | inactive | – | inactive | inactive | inactive | – | inactive | inactive | inactive | inactive | inactive | inactive | inactive | inactive | inactive | inactive
CC(=O)Oc1cc2c(s1)CCN(C(C(=O)C1CC1)c1ccccc1F)C2 (centres undefined) | inactive | inactive | inactive | – | inactive | inactive | inactive | inactive | inactive | inactive | inactive | inactive | inactive | – | – | inactive | inactive | inactive | – | inactive
CCCOC(=O)c1ccc(C(=O)OCCC)nc1 | inactive | inactive | inactive | inactive | inactive | – | inactive | inactive | inactive | inactive | inactive | inactive | – | – | – | inactive | inactive | – | – | –
CC(C)NCC(O)COc1ccc(COCCOC(C)C)cc1 (centres undefined) | inactive | inactive | inactive | – | inactive | inactive | inactive | inactive | inactive | inactive | – | inactive | inactive | inactive | – | – | – | inactive | – | inactive
[Cu+] | inactive | 54.5 µM (active) | inactive | – | inactive | inactive | inactive | inactive | inactive | inactive | inactive | inactive | inactive | inactive | inactive | inactive | – | inactive | – | inactive
